Test results taken from PubChem BioAssay (NCI).
Compounds without any hit were thinned out: in the full panel of roughly 83,000, 20% have a hit.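 Compound tested at a single concentration for 48 hours in 96-well plates; a percent growth value below 10 was scored as active.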 A number with no mark means an inactive call. Activity calls are given as the source filed them.

Columns and labels:
Test in all cases: NCI-60 one-dose screen, 48 h (100 = growth as untreated, 0 = no growth, -100 = all killed)
Settings in all cases: 10 µM
HCT-15 colon = tested on: HCT-15 colon
HT29 colon = tested on: HT29 colon
SNB-75 CNS = tested on: SNB-75 CNS
SNB-19 CNS = tested on: SNB-19 CNS
U251 CNS = tested on: U251 CNS
PC-3 prostate = tested on: PC-3 prostate
SK-MEL-5 melanoma = tested on: SK-MEL-5 melanoma
UACC-62 melanoma = tested on: UACC-62 melanoma
LOX IMVI melanoma = tested on: LOX IMVI melanoma
SK-MEL-28 melanoma = tested on: SK-MEL-28 melanoma

SMILES | growth (HCT-15 colon) | growth (HT29 colon) | growth (SNB-75 CNS) | growth (SNB-19 CNS) | growth (U251 CNS) | growth (PC-3 prostate) | growth (SK-MEL-5 melanoma) | growth (UACC-62 melanoma) | growth (LOX IMVI melanoma) | growth (SK-MEL-28 melanoma)
O=c1[nH][nH]c(Nc2ccccc2)c1N=Nc1ccc(F)cc1 | 70.1% | 107% | 59.4% | 95.3% | 99.9% | 95.5% | 96.6% | 92.1% | 102% | 108%
O=C(CSc1ccc(-c2ccc(Cl)cc2)nn1)Nc1ccc(Cl)c(C(F)(F)F)c1 | 25.9% | 40.6% | 58.6% | 71.9% | 73.1% | 71.9% | 55.9% | 32.7% | 47.3% | 66.9%
CN1CCN(c2ccc(Nc3nc(NCCCNC(=O)c4ccccc4)c4sccc4n3)cc2)CC1 | 12.3% | 14.6% | 110% | 95.5% | 22.8% | 56.8% | 64.9% | 84.6% | 16% | 73.3%
COc1cc(C2CC(c3ccccc3)=Nc3c(N)nc(N)nc3N2)ccc1Oc1nc(Nc2ccc(F)cc2)nc(N(C)C)n1 (stereo not given) | 20.8% | 24.7% | 61% | 62.2% | 56.3% | 40.7% | -97.8% (active) | 48.5% | 23.2% | 67.8%
O=C1c2ccccc2C(=O)c2c1c(C(=O)c1ccc(Cl)cc1)n1c2ccc2c3ccccc3ccc21 | 103% | 109% | 86.7% | 96.1% | 110% | 94.8% | 99.9% | 96.9% | 90.2% | 108%
CN1C(=O)/C(=C/c2nccs2)SC1=S | 68.8% | 99.4% | 66.4% | 90.5% | 90.7% | 109% | 96.6% | 79% | 62.7% | 95.8%
O=C1Nc2ccc(Cl)cc2/C1=C/c1cccc(OCc2ccccc2)c1 | 22.3% | 30.7% | 73.9% | 44.2% | 3.61% (active) | 29.3% | 22.4% | 26.3% | 1.77% (active) | 46.9%
Brc1ccc(/C=C/c2n(Cc3ccc4ccccc4c3)c3ccccc3[n+]2Cc2ccc3ccccc3c2)cc1 | 7.22% (active) | -87% (active) | -84.3% (active) | -45.9% (active) | -88.9% (active) | -79.1% (active) | -99.2% (active) | -81.9% (active) | -100% (active) | -93.1% (active)
CO[C@H]1CSS[C@@H]1Cn1nc(-c2ccc(Oc3ccccc3)cc2)c2c(N)ncnc21 | 22.1% | 17.2% | 104% | 29.6% | 24.6% | 41.2% | -4.24% (active) | -69.5% (active) | 36.8% | -35.8% (active)
C=C(C)[C@@H]1CC[C@]2(COP(=O)(OCC)OCC)CC[C@]3(C)[C@H](CC[C@@H]4[C@@](C)(CCCN)[C@H](C(=C)C)CC[C@]43C)[C@@H]12 | 9.75% (active) | 5.73% (active) | 34.4% | 40.4% | 21% | 13.1% | -47.6% (active) | 35.3% | 1.01% (active) | 31.7%
Cc1ccn2c(C(=O)c3ccccc3)cc(-c3cc(-c4ccc(N(C)C)cc4)c(C#N)c(N)n3)c2c1 | 73.1% | 63.1% | 78.4% | 60.9% | 31.9% | 78.1% | 58.1% | 64.6% | 21.8% | 74.3%
CN1CCc2c(sc3ncnc(N/N=C/c4cn(-c5ccccc5)nc4-c4ccc(Br)cc4)c23)C1 | 27.4% | 16.5% | 88.8% | 62.4% | 44.9% | 20.8% | 50% | 67.3% | 28.4% | 68.9%
COC(=O)c1c(C(=O)OC)c2n(c1C)[C@@H]([C@@H](C)[C@H]1CC[C@H]3[C@@H]4CCC5=CC(=O)CC[C@]5(C)[C@H]4CC[C@]13C)SC2 | 22.2% | 32.9% | 51.1% | 54.2% | 38.9% | 8.05% (active) | -87% (active) | 40.6% | 28.4% | 43.1%
O=C(CNc1nc(-c2ccccc2)cs1)Nc1cccc(Cl)c1 | 5.51% (active) | 32.1% | 50.2% | 51% | 26.9% | 18.9% | 35.5% | 19.8% | 7.96% (active) | 42.8%
COc1ccc(/C=N/N=C(\C)c2ccc3c(c2)Nc2ccccc2S3)cc1O | 29.8% | 85.3% | 66% | 63.7% | 64.5% | 45.4% | -23.5% (active) | 58.9% | 21% | 60.9%
COc1cccc(-c2nn(-c3ccccc3)cc2-c2ccnc(NCCCNC(=O)Nc3ccc(F)cc3)c2)c1 | -16.3% (active) | -7.83% (active) | 0.286% (active) | 6% (active) | 8.94% (active) | 3.99% (active) | -71% (active) | 11.4% | 3.45% (active) | -3.54% (active)
COc1ccc(Nc2nc(N)n(Cc3cccc(Br)c3)n2)cc1 | 8.53% (active) | 31.9% | 11.7% | 18.6% | 24.7% | 13.1% | -93.3% (active) | 2.3% (active) | -67.3% (active) | 5.84% (active)
O=C(CSc1nnc(-c2c[nH]c3ccccc23)n1-c1ccccc1)c1ccc(Cl)cc1 | 73.3% | 42.6% | 54.7% | 40% | 30.1% | 60.4% | 78.2% | 52.8% | 15.9% | 68.3%
O=C(CSc1nnc(-c2ccc3nc(-c4ccc(Cl)cc4)[nH]c3c2)o1)Nc1ccc(Cl)cc1 | -84% (active) | -35.4% (active) | 58% | -49.4% (active) | -57.7% (active) | -7.65% (active) | -68.9% (active) | -87.1% (active) | -99.2% (active) | -76.9% (active)
CCCCCCCCCCCCCCCCCCCC(=O)NCCc1c[nH]c2ccc(OC(=O)CCCC(=O)OCCOOCCOOCCOOCCOOCCOOCCOOCCOOCCOOCCOOCCOOCCOOCCOC)cc12 | 56% | 63.4% | 110% | 69.1% | -31.3% (active) | 22% | 99.6% | 67.1% | 27.2% | 88%
CN(C)c1cccc2c(S(=O)(=O)Nc3cccc(-c4csc(NC(=O)CCCCCN5CCN(c6cc7c(cc6F)C(=O)N(C6CCC(=O)NC6=O)C7=O)CC5)n4)c3)cccc12 (stereo not given) | 77.9% | 92.3% | 60.5% | 92.8% | 94.4% | 78.5% | 60.2% | 83.1% | 91.8% | 104%
OCCCNc1oc(-c2ccccc2)nc1[P+](c1ccccc1)(c1ccccc1)c1ccccc1 | 45.9% | 6.51% (active) | -2.93% (active) | 4.56% (active) | 13.7% | 9.56% (active) | -100% (active) | -70.2% (active) | -16.6% (active) | 7.68% (active)
Nc1nc(-c2ccccc2)cc(-c2cc3ccccc3nc2Cl)n1 | 55.9% | 102% | 71.4% | 73.4% | 63.4% | 76.9% | 92.9% | 83.3% | 45% | 103%
CC(=C(c1ccc(OCCCN(C)C)cc1)c1ccc(OCCCN(C)C)cc1)c1ccccc1 | -92.1% (active) | -78.4% (active) | -77.5% (active) | -98.1% (active) | -86.1% (active) | -74.2% (active) | -100% (active) | -99.3% (active) | -100% (active) | -99.3% (active)
CCOC(=O)N/C(=C1/OCCN1C)[P+](c1ccccc1)(c1ccccc1)c1ccccc1 | 98.5% | 60.3% | 84.3% | 71.6% | 66.3% | 50.5% | 82.8% | 51% | 57.5% | 61.3%
Cc1ccc(CNC(=O)Cc2ccc3c(c2)CN(C2CCC(=O)NC2=O)C3=O)cc1 (stereo not given) | -20.1% (active) | 24.6% | -16.8% (active) | 4% (active) | 55.5% | 10.4% | -70.5% (active) | 40.6% | 71.4% | 22%
